# Screen size: about 5,500 compounds; about 2,000 (36%) were called active. Roughly 18% stayed inconclusive and do not appear here. This is one part of the list. A number with no mark means an inactive call. No stated cut-off is given here; in the data, active means normalized growth mostly below about 0.91 (no sharp cut-off); inconclusive means no clear call, values can overlap the other calls; inactive means mostly above about 0.92.
# Assay: chemical genetic growth profiling, strain panel (AID 1159580);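 further: tested at 20 µM; growth read once vehicle control cultures reached saturation at 30 °C; 1 = growth at the plate median or of vehicle wells; lower values mean less growth of the strain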
# Details: S. cerevisiae deletion strains, growth OD
compound,measurement,setting,value
CC(C)(C)C(=O)NC(=S)N/N=C\c1cc(Cl)cc(Cl)c1O,normalized growth,"locus YAR019C, strain CDC15, active compounds read low",0.924
same,normalized growth,"locus YBL105C, strain PKC1, active compounds read low",0.937
same,normalized growth,"locus YBR135W, strain CKS1, active compounds read low",0.907
same,normalized growth,"locus YBR136W, strain MEC1, active compounds read low",0.936
same,normalized growth,"locus YBR160W, strain CDC28, active compounds read low",0.94
same,normalized growth,"locus YDL017W, strain CDC7, active compounds read low",0.94
same,normalized growth,"locus YDL028C, strain MPS1, active compounds read low",0.927
same,normalized growth,"locus YDL101C, strain DUN1, active compounds read low",0.949
same,normalized growth,"locus YDL108W, strain KIN28, active compounds read low",0.936
same,normalized growth,"locus YDL132W, strain cdc53, active compounds read low",0.961
same,normalized growth,"locus YDL214C, strain PRR2, active compounds read low",0.333 (active)
same,normalized growth,"locus YDR052C, strain DBF4, active compounds read low",0.945
same,normalized growth,"locus YDR054C, strain cdc34, active compounds read low",0.918
same,normalized growth,"locus YDR226W, strain ADK1, active compounds read low",0.958
same,normalized growth,"locus YDR477W, strain SNF1, active compounds read low",0.566 (active)
same,normalized growth,"locus YER123W, strain YCK3, active compounds read low",0.167 (active)
same,normalized growth,"locus YER133W, strain GLC7, active compounds read low",0.48 (active)
same,normalized growth,"locus YFL009W, strain cdc4, active compounds read low",0.924
same,normalized growth,"locus YFL029C, strain CAK1, active compounds read low",0.923
same,normalized growth,"locus YFR003C, strain YPI1, active compounds read low",0.947
same,normalized growth,"locus YFR019W, strain FAB1, active compounds read low",0.365 (active)
same,normalized growth,"locus YFR028C, strain CDC14, active compounds read low",0.938
same,normalized growth,"locus YGR040W, strain KSS1, active compounds read low",0.546 (active)
same,normalized growth,"locus YGR052W, strain FMP48, active compounds read low",0.346 (active)
same,normalized growth,"locus YGR092W, strain DBF2, active compounds read low",0.165 (active)
same,normalized growth,"locus YHR030C, strain SLT2, active compounds read low",0.278 (active)
same,normalized growth,"locus YHR079C, strain IRE1, active compounds read low",0.144 (active)
same,normalized growth,"locus YHR082C, strain KSP1, active compounds read low",0.277 (active)
same,normalized growth,"locus YHR205W, strain SCH9, active compounds read low",0.248 (active)
same,normalized growth,"locus YIL147C, strain SLN1, active compounds read low",0.933
same,normalized growth,"locus YJL095W, strain BCK1, active compounds read low",0.2 (active)
same,normalized growth,"locus YJL128C, strain PBS2, active compounds read low",0.974
same,normalized growth,"locus YJL157C, strain FAR1, active compounds read low",0.215 (active)
same,normalized growth,"locus YJR016C, strain ILV3, active compounds read low",0.922
same,normalized growth,"locus YJR066W, strain TOR1 (second series), active compounds read low",0.149 (active)
same,normalized growth,"locus YJR066W, strain TOR1, active compounds read low",0.182 (active)
same,normalized growth,"locus YKL048C, strain ELM1, active compounds read low",0.439 (active)
same,normalized growth,"locus YKL067W, strain YNK1, active compounds read low",0.286 (active)
same,normalized growth,"locus YKL101W, strain HSL1, active compounds read low",0.237 (active)
same,normalized growth,"locus YKL193C, strain SDS22, active compounds read low",0.921
same,normalized growth,"locus YKL203C, strain TOR2, active compounds read low",0.332 (active)
same,normalized growth,"locus YLR113W, strain HOG1, active compounds read low",0.245 (active)
same,normalized growth,"locus YLR133W, strain CKI1, active compounds read low",0.224 (active)
same,normalized growth,"locus YLR403W, strain SFP1, active compounds read low",0.35 (active)
same,normalized growth,"locus YML070W, strain DAK1, active compounds read low",0.285 (active)
same,normalized growth,"locus YMR001C, strain CDC5, active compounds read low",0.919
same,normalized growth,"locus YMR205C, strain PFK2 (second series), active compounds read low",0.221 (active)
same,normalized growth,"locus YMR277W, strain FCP1, active compounds read low",0.926
same,normalized growth,"locus YNL006W, strain LST8, active compounds read low",0.924
same,normalized growth,"locus YNL020C, strain ARK1, active compounds read low",0.19 (active)
same,normalized growth,"locus YNL161W, strain CBK1, active compounds read low",0.932
same,normalized growth,"locus YNL183C, strain NPR1, active compounds read low",0.269 (active)
same,normalized growth,"locus YNL207W, strain RIO2, active compounds read low",0.953
same,normalized growth,"locus YNL222W, strain SSU72, active compounds read low",0.926
same,normalized growth,"locus YNL307C, strain MCK1 (second series), active compounds read low",0.18 (active)
same,normalized growth,"locus YOL078W, strain AVO1, active compounds read low",0.916
same,normalized growth,"locus YOL136C, strain PFK27, active compounds read low",0.242 (active)
same,normalized growth,"locus YOR061W, strain CKA2, active compounds read low",0.245 (active)
same,normalized growth,"locus YOR119C, strain RIO1, active compounds read low",0.547 (active)
same,normalized growth,"locus YOR231W, strain MKK1, active compounds read low",0.173 (active)
same,normalized growth,"locus YOR329C, strain SCD5, active compounds read low",0.949
same,normalized growth,"locus YPL031C, strain PHO85, active compounds read low",0.498 (active)
same,normalized growth,"locus YPL153C, strain RAD53, active compounds read low",0.27 (active)
same,normalized growth,"locus YPL204W, strain HRR25, active compounds read low",0.249 (active)
same,normalized growth,"locus YPL209C, strain IPL1, active compounds read low",0.93
same,normalized growth,"locus YPL256C, strain CLN2, active compounds read low",0.285 (active)
same,normalized growth,"locus YPR025C, strain CCL1, active compounds read low",0.928
same,normalized growth,"locus YPR106W, strain ISR1, active compounds read low",0.969
same,normalized growth,"locus YPR111W, strain DBF20, active compounds read low",0.954
same,normalized growth,"strain NNK1, active compounds read low",0.958
same,normalized growth,"strain TSCII, active compounds read low",0.768 (active)

# From PubChem BioAssay AID1159580 (chemical genetic matrix, 2015)
